Screening results deposited in PubChem BioAssay by National Center for Advancing Translational Sciences (NCATS).
Only some compounds are listed: those with a hit (about 6.6% of all), similar ones and a draw of the others.
TGFb SMAD3 inh: inhibitors of TGF-b signaling; Potency, µM (titrated, usually from 46.1 µM), inactives show at the highest dose activity, negative = inhibition, most hits filed as inhibitors; HepG2 CAGA-GFP TGF-b/SMAD3 reporter, GFP fluorescence, 18 h; TGF-beta stimulated, 500 pg/mL final; AID 588855; 410,000 compounds, 1.2% hits; also: % is scaled to controls: 0 for no effect and ±100 for the full control effect; nearly all actives have a fitted effect of over 65% in size
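HEPG2 CAGA-GFP cells (1000/well, DMEM with 1% FBS) were pre-incubated 2 h at 37 degrees C, given compound by pin tool, then stimulated with TGF-beta at 500 pg/mL final for 18 h before per-cell GFP fluorescence imaging.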
HT1080 IDH1KD tx: HT-1080 IDH1 knockdown cell toxicity (counter line). HT-1080 IDH1 knockdown viability, ATP luminescence, 48 h. Potency, µM (doses to about 46.1 µM), for the others: at the top dose activity, negative = toxicity, most hits filed as cytotoxic. 360,000 compounds, 2% hits;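 also: 0% = DMSO wells and -100% = cell-free medium wells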
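IDH1KD HT-1080 cells, 750/well, RPMI + 5% FBS; compound pinned after 2 h settling; 48 h, 37 °C; CellTiter-Glo luminescence; % activity normalised to DMSO and no-cell wells; curves fitted, classed by r2 and efficacy.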
HT1080NT lethal: kills 2HG-producing HT-1080-NT fibrosarcoma cells; HT-1080-NT fibrosarcoma viability, CellTiter-Glo ATP luminescence, 48 h; Potency, µM (highest dose often 46.1 µM), for the others: at the top dose activity, negative = less viability, actives largely listed as cytotoxic; 360,000 compounds, 1.6% hits; AID 686970;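 also: NT is the 2HG producing partner of a matched IDH1 knockdown line; 0% = DMSO-treated cells and -100% = media-only wells without cells; nearly all actives have a fitted effect of over 55% in size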
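Fibrosarcoma NT cells, 750 per well in 5% FBS RPMI, were exposed to compound for 48 hours. Viability: CellTiter-Glo luminescence.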
KB-V1 MDR tox: kills drug-selected multidrug resistant KB-V1 cells | KB-V1 MDR cells viability, CellTiter-Glo, 72 h | Potency, µM (series often up to 46.1 µM), actives largely listed as cytotoxic | 400,000 compounds, 3.4% hits; also: % is scaled to controls: 0 for no effect and ±100 for the full control effect; nearly all actives have a fitted effect of over 60% in size
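Potencies derive from concentration-effect curves fitted to normalized luminescence (CellTiter-Glo) of KB-V1 cells treated for 72 h at 37 degrees C in phenol-red-free DMEM containing 10% FBS.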
KB-3-1 tox: kills parental KB-3-1 adenocarcinoma cells | KB-3-1 viability, CellTiter-Glo ATP luminescence, 72 h | Potency, µM (top dose mostly 46.1 µM), usual class: cytotoxic | 400,000 compounds, 1.4% hits; also: % is scaled to controls: 0 for no effect and ±100 for the full control effect; nearly all actives have a fitted effect of over 60% in size
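Viability of parental KB-3-1 cells, measured by CellTiter-Glo luminescence, followed a 72 h incubation at 37 °C with pinned compounds in phenol-red-free DMEM containing 10% FBS.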
HepG2 tox: counter-screen for TGF-b inhibitors: cytotoxicity in HepG2 cells. HepG2 CAGA-GFP viability, ATP luminescence, 18 h. Potency, µM (series often up to 46.1 µM), for the others: at the top dose activity change, negative = cytotoxicity, hits mostly cytotoxic. 410,000 compounds, 0.76% hits
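HepG2 CAGA-GFP cells (1000/well, DMEM with 1% FBS) received compound, then TGF-beta at 500 pg/mL final, and were incubated 18 hours at 37 degrees C. Viability was read by CellTiter-Glo luminescence. Media-only wells were set as complete cell-killing and DMSO as no toxicity.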
The depositor's hits bear a star; i = inactive; ? = inconclusive; . = no result shown; [ ] = another dose, or the depositor's remark. Calls follow the shape of the dose curve; as a rule, active = well fitted curve in the direction sought with a large enough effect; inconclusive = small, poorly fitted or top-dose-only effect, or another doubt; inactive = no such curve, though single readings can be large; an effect the other way counts as inactive or inconclusive. Potency is read from the fitted curve at half-maximal effect.

SMILES	TGFb SMAD3 inh	HT1080 IDH1KD tx	HT1080NT lethal	KB-V1 MDR tox	KB-3-1 tox	HepG2 tox
CCN(CC)CCCN=Cc1c(-c2ccccc2)[nH]n(-c2nc3ccccc3s2)c1=O	1.3%	-1.0%	-2.5%	i	i	5.7%
O=C(c1ccc(Cl)cc1)N1CCN(S(=O)(=O)/C=C/c2ccccc2)CC1	?	-2.4%	-3.1%[9.24 µM]	i	23.1µM*	-2.3%
COc1ccccc1N=Nc1nc(-c2ccccc2)c(-c2ccccc2)[nH]1	?	?	-17.1%	i	?	-42.9%
C[C@@H]1CCCCO[C@@H](CN(C)S(=O)(=O)c2ccc(F)cc2)[C@@H](C)CN([C@H](C)CO)C(=O)c2cc(NC(=O)c3ccccc3)ccc2O1	0.9%	-8.3%	-21.2%	i	i	0.9%
O=C1CC(Sc2nnnn2C2CCCCC2)C(=O)N1c1ccccc1 (centres undefined)	?	5.01µM*	?	i	i	-81.8%
Cc1ccc(OCCn2cc(/C=N/NC(=O)c3ccncc3)c3ccccc32)cc1	?	?	-29.2%	i	i	-29.4%
Cc1cccc2cc(CN(Cc3nnnn3Cc3ccco3)C3CCCC3)c3nnnn3c12	1.2%	-2.0%	4.8%	11.6µM*	i	-22.4%
Cc1ccc(-c2noc(-c3ccc(NC4CCCC4)c([N+](=O)[O-])c3)n2)cc1	?	.	.	i	i	-3.3%
CCn1c2ccccc2c2cc(NS(=O)(=O)c3ccccc3C)ccc21	?	?	?	?	16.4µM*	11.3%
COCCn1c(SCC(=O)Nc2ccccc2OC)nc2ccccc2c1=O	12.5%	0.5%	-4.1%	i	i	1.5%
COc1ccc(NC(=O)c2nnn(Cc3cccc(F)c3)c2N)c(OC)c1	-22.4%	?	?	i	6.51µM*	-56.8%
O=C(c1cc([N+](=O)[O-])ccc1N1CCCCC1)N1CCc2ccccc21	-0.2%	2.31µM*	?	5.8µM*	5.8µM*	-2.6%
COc1ccc(Cl)cc1C(=O)Nc1ccc(NC(C)=O)cc1	?	-1.5%	0.1%	i	i	10.1%
O=c1c2c3c(sc2nc(NCCO)n1CCc1ccccc1)CCCCC3	?	?	-28.4%	?	?	-21.3%
Oc1ccccc1N=Nc1nc(-c2ccccc2)c(-c2ccccc2)[nH]1	?	?	?	0.92µM*	i	-62.5%
CCn1c(=O)c2cc(S(=O)(=O)NCCOc3ccccc3)ccc2n(CC)c1=O	14.7%	-0.7%	1.1%	i	i	0.0%
O=C1CCC[C@@H]2Cc3nc4ccc(O)cc4cc3[C@@H]3CCN1[C@H]23	2.0%	11.3%	22.2%	i	i	4.9%
CCOc1ccc(NC(=O)CCSc2nc(-c3ccc4c(c3)OCO4)cc(C(F)(F)F)n2)cc1	2.6%	.	.	i	i	-26.0%
Cc1cccc(-n2nc([N+](=O)[O-])c(=NC3CCN(Cc4ccccc4)CC3)n2O)c1	?	1.3%	-5.9%	i	i	15.8µM*
Cc1cc(NC(=O)CN2CCC(C)CC2)no1	-2.3%	10.2%	6.2%	i	i	0.5%
COc1ccc(-c2ccc(C(=O)C3CC3)cc2)cc1	-1.2%	18.8%	?	?	i	-2.0%
Cc1cccc(C)c1-n1c(SCC(=O)N2CC(=O)Nc3ccccc32)nc2ccccc2c1=O	-3.3%	-14.6%	-10.9%	18.4µM*	?	-14.0%
CCOc1ccc2nc(NC(=O)CSc3nc4c(c(=O)n(C)c(=O)n4C)n3C(C)C)sc2c1	?	4.5%	-7.4%	3.66µM*	?	1.4%
CCS(=O)(=O)N1CCC(c2nc(-c3ccc(C)cc3)no2)CC1	-1.6%	4.5%	0.2%	?	?	-2.6%
Cc1cc(C(F)(F)F)c(C#N)c(SCC(=O)Nc2nc3ccccc3s2)n1	183.1%	18.4µM*	?	?	i	-45.9%
SMILES	TGFb SMAD3 inh	HT1080 IDH1KD tx	HT1080NT lethal	KB-V1 MDR tox	KB-3-1 tox	HepG2 tox
NC(CCc1ccccc1)c1csc(Nc2ccc(C(F)(F)F)cn2)n1 (centres undefined)	?	?	-27.9%	i	i	-95.8%
Cc1nc(C)c(-c2csc(Nc3cccnc3)n2)s1	14.5%	?	?	3.26µM*	i	-22.1%
CCCCn1c(C(C)NC(=O)c2ccccc2)nc2ccccc21 (centres undefined)	?	.	.	i	i	-21.2%
Oc1c(C(c2ccccc2F)N2CCN(c3ccccc3F)CC2)sc2nc(-c3ccco3)nn12 (centres undefined)	?	.	.	?	i	-21.1%
CCNC(=O)c1c(C)[nH]c(C(=O)OCC)c1C	-0.1%	-1.2%	10.4%	?	i	1.8%
Cc1c(C(=O)Nc2ccc(-c3nnc4n3CCCCC4)cc2)oc2ccc(Br)cc12	-0.8%	-13.8%	-8.6%	8.2µM*	i	-26.5%
Cn1c(=O)c2cc(NC(=O)Cc3ccccc3F)ccc2n1-c1ccc(C(C)(C)C)cc1	?	-28.3%	?	i	?	-19.3%
O=C(CN1CCN(c2ccccc2)CC1)NC(=O)NCc1ccco1	0.5%	11.9%	9.9%	?	i	4.4%
Cn1c2ccccc2c2ncn(Cc3ccco3)c(=O)c21	-18.2%	-17.0%	-15.4%	?	i	-13.7%
Cc1cccc(OCC(=O)NNC(=O)c2cc3ccccc3oc2=O)c1	?	-3.1%[9.24 µM]	-2.2%	?	i	3.16µM*
NS(=O)(=O)c1ccc(NC(=S)NC(=O)C2CCCC2)cc1	0.7%	7.8%	1.4%	?	i	4.9%
Cc1cc(SCn2nnc3ccccc3c2=O)nc2ccccc12	0.4%	-1.8%	-2.1%	16.4µM*	i	-12.8%
CC(C)NC(=O)CSc1nnc(-c2ccc(C(C)(C)C)cc2)n1C	-4.6%	-22.2%	-9.7%	25.9µM*	i	-18.6%
COc1cccc(CNC(=O)c2cccc(S(=O)(=O)N3CCN(Cc4ccccc4)CC3)c2)c1	-10.5%	-3.0%	0.8%	14.6µM*	i	-9.1%
O=C(Nc1nc2ccc(F)cc2s1)c1nc(S(=O)(=O)Cc2ccccc2)ncc1Cl	?	.	.	i	i	-115.8%
Cc1ccc(NS(=O)(=O)c2cc(C(=O)Nc3cccc(N(C)S(C)(=O)=O)c3)ccc2C)c(C)c1	?	-0.8%	-1.6%	16.4µM*	i	8.9%
Clc1ccc(CNc2ccc(CNc3ncn[nH]3)cc2)cc1	?	-2.4%	7.6%	18.4µM*	?	13.4%
COc1ccc(CN(C(=O)c2cccs2)C(C(=O)NC2CCCCC2)c2ccc3ncccc3c2)cc1 (centres undefined)	-4.4%	-17.2%	-0.4%	?	i	0.7%
O=C(NN=Cc1cc([N+](=O)[O-])ccc1O)c1cccc2ccccc12	?	6.51µM*	?	?	?	-35.1%
N#C/C(=C\c1ccc(-c2ccc(Cl)c(C(=O)O)c2)o1)c1nc2ccccc2[nH]1	31.3%	.	.	.	.	2.4%
Cc1ccc(N2NC3(CCN(C(N)=O)CC3)NC2=O)cc1	16.2%	6.51µM*	5.8µM*	i	i	6.0%
